In publication PMC7862700, “An all-to-all approach to the identification of sequence-specific readers for epigenetic DNA modifications on cytosine” one finds binding signal data, which are given here for one sequence.

What all share (test): DAPPL (digital affinity profiling via proximity ligation, sequencing); 10 mM Tris-HCl pH 7.5, 50 mM NaCl, 1 mM DTT, 4% glycerol, room temperature, 30 min; GST-TFs on glutathione beads, 16-mer random dsDNA library, 0.1% formaldehyde crosslink after washing; high values mean tight binding
The target of experiment [1] is T1, FEV (Homo sapiens, UniProt Q99581 1-238).
T1 sequence: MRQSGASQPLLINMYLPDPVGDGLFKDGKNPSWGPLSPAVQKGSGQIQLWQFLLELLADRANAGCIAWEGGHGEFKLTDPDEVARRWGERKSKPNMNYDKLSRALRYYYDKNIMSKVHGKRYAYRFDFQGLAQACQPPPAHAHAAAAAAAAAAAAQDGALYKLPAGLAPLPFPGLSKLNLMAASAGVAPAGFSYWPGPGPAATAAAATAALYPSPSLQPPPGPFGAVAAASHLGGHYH
The following applies: protein: recombinant; tags: N-terminal GST; dsDNA, one strand shown. The procedure, abridged: (§1)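 Each value of binding signal is a hexamer's read frequency for a factor divided by the same hexamer's frequency in the tag-only sample. Barcoded, bead-captured GST fusions of human transcription factors made in yeast were pooled with that sample and incubated with 200 nmole of a random double-stranded 16-mer DNA library in Tris/NaCl/DTT/glycerol buffer at room temperature for 30 min. Washing, 0.1% formaldehyde crosslinking, proximity ligation, PCR and Illumina NextSeq500 sequencing followed.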

Experiment [2] deals with ETV5 (Homo sapiens, UniProt P41161 1-510). To be noted: protein: recombinant; tags: N-terminal GST; dsDNA, one strand shown. The procedure, abridged:
as §1

In experiment [3] the target is HSF1 (Homo sapiens, UniProt Q00613 1-529). To be noted: protein: recombinant; tags: N-terminal GST; chain copies: 3; dsDNA, one strand shown. The procedure, abridged: as §1
For experiment [4], the target named is T2, SPIC (Homo sapiens, UniProt Q8N5J4 1-248).
T2 sequence: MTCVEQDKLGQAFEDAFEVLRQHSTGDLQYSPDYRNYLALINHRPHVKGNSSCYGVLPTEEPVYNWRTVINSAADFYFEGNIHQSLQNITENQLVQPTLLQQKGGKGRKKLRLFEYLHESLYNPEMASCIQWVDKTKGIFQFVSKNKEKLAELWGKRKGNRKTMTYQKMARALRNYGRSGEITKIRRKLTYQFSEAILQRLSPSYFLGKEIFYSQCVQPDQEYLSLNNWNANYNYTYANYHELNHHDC
To be noted: protein: recombinant; tags: N-terminal GST; dsDNA, one strand shown. The method in brief: as §1

Experiment [5] addresses ELF4 (Homo sapiens, UniProt Q99607 1-663). The following applies: protein: recombinant; tags: N-terminal GST; dsDNA, one strand shown. The method in brief: as §1
Experiment [6] addresses T3, ELK4 (Homo sapiens, UniProt P28324-2 1-405).
T3 sequence: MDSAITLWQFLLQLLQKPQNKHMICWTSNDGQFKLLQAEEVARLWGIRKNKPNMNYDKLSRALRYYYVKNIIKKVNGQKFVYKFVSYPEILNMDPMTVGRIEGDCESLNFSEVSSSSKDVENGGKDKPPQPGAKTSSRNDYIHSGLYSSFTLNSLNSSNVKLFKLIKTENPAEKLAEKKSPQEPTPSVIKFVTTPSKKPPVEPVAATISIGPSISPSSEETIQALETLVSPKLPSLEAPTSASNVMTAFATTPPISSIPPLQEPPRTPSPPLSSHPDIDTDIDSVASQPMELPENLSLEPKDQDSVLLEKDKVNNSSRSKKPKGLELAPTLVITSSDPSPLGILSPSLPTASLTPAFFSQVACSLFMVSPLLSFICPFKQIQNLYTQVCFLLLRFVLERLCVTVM
To be noted: protein: recombinant; tags: N-terminal GST; dsDNA, one strand shown. The procedure, abridged:
as §1

Experiment [7] deals with T4, ETV2 (Homo sapiens, UniProt O00321 1-342).
T4 sequence: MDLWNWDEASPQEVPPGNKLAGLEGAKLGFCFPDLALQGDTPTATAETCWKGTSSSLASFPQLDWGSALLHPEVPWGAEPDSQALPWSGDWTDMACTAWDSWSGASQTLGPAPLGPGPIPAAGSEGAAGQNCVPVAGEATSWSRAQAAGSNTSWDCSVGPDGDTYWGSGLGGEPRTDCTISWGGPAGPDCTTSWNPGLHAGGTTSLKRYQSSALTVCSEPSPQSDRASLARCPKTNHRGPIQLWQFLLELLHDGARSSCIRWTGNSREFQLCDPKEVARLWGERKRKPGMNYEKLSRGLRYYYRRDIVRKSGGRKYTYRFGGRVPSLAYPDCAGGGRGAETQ
To be noted: protein: recombinant; tags: N-terminal GST; dsDNA, one strand shown. The method in brief: as §1

The target of experiment [8] is T5, ELF3 (Homo sapiens, UniProt P78545 1-371).
T5 sequence: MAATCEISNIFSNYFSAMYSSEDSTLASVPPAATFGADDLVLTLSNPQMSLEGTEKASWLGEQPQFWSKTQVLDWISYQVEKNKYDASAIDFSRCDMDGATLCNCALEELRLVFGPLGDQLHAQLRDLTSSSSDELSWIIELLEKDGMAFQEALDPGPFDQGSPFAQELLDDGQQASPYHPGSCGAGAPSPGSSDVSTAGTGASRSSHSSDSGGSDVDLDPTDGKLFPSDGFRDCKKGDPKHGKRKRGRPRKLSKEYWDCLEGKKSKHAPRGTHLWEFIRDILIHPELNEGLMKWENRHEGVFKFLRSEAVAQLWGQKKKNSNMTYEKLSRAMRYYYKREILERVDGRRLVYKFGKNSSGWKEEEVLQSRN
To be noted: protein: recombinant; tags: N-terminal GST; dsDNA, one strand shown. The procedure, abridged:
as §1

The target in experiment [9] is CRX (Homo sapiens, UniProt O43186 1-299). The following applies: protein: recombinant; tags: N-terminal GST; dsDNA, one strand shown. The procedure, abridged: as §1
In experiment [10] the target is ETV1 (Homo sapiens, UniProt P50549 1-477). To be noted: protein: recombinant; tags: N-terminal GST; dsDNA, one strand shown. The method in brief:
as §1

The target of experiment [11] is T6, ERF (Homo sapiens, UniProt P50548 1-548).
T6 sequence: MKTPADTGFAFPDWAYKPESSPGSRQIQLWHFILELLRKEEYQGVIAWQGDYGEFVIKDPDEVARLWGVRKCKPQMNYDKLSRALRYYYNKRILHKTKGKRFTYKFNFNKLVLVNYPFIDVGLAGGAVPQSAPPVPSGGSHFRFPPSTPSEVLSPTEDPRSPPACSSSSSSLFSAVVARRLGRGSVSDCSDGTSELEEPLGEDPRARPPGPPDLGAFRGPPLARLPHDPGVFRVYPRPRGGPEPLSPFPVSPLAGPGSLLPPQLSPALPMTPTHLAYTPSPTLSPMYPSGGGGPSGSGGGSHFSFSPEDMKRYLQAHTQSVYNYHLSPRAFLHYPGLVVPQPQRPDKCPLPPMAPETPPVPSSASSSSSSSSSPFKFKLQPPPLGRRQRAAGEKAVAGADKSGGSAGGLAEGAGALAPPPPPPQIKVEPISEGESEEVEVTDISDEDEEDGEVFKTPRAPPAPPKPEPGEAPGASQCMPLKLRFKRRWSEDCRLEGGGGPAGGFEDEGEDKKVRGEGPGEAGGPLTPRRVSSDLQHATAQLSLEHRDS
To be noted: protein: recombinant; tags: N-terminal GST; dsDNA, one strand shown. The procedure, abridged: as §1

The target in experiment [12] is T7, ETV3L (Homo sapiens, UniProt Q6ZN32 1-361).
T7 sequence: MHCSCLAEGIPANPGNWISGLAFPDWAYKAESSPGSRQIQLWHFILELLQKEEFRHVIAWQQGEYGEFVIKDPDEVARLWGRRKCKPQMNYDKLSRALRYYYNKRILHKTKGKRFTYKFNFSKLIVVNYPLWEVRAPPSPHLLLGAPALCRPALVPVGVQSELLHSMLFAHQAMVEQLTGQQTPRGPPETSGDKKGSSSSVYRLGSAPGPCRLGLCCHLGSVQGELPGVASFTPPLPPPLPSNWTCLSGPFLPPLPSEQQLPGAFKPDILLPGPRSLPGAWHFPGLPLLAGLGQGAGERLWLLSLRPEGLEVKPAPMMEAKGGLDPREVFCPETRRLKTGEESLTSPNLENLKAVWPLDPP
The following applies: protein: recombinant; tags: N-terminal GST; dsDNA, one strand shown. The procedure, abridged:
as §1

In experiment [13] the target is T8, ETS2 (Homo sapiens, UniProt P15036 1-469).
T8 sequence: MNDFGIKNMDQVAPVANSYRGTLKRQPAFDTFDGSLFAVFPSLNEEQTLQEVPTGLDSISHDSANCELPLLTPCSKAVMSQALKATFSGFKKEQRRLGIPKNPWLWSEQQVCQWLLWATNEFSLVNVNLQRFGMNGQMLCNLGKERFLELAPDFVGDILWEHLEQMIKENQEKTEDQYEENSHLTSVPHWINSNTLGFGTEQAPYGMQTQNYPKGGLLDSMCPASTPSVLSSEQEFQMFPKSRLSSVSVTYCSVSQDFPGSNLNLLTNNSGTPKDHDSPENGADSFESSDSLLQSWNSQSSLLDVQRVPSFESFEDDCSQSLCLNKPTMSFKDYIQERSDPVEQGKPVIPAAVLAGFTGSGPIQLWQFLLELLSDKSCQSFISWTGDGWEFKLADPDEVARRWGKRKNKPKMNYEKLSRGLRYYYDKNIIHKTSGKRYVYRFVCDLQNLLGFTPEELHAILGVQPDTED
The following applies: protein: recombinant; tags: N-terminal GST; dsDNA, one strand shown. The procedure, abridged:
as §1

The target in experiment [14] is T9, SPDEF (Homo sapiens, UniProt O95238 1-335).
T9 sequence: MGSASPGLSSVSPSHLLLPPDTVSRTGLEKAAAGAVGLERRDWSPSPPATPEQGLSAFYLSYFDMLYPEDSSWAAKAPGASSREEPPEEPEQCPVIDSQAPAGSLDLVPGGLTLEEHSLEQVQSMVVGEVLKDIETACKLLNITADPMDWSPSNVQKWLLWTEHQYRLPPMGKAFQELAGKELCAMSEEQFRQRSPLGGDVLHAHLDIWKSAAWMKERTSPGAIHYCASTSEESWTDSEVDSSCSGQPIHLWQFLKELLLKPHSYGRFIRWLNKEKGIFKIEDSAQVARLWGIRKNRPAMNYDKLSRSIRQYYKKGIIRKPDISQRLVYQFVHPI
The following applies: protein: recombinant; tags: N-terminal GST; dsDNA, one strand shown. The procedure, abridged: as §1

Experiment [15] has as its target T10, ETV7 (Homo sapiens, UniProt Q9Y603 1-341).
T10 sequence: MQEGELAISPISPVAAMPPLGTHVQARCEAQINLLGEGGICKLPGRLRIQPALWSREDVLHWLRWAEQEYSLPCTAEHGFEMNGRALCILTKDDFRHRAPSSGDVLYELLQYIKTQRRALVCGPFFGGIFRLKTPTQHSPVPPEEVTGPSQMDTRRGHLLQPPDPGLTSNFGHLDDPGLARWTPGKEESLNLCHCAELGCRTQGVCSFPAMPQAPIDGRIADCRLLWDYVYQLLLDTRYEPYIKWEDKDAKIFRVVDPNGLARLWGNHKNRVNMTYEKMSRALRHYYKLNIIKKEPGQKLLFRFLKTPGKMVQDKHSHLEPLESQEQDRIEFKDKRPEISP
To be noted: protein: recombinant; tags: N-terminal GST; dsDNA, one strand shown. The procedure, abridged:
as §1

The target of experiment [16] is T11, ELF5 (Homo sapiens, UniProt Q9UKW6-2 1-255).
T11 sequence: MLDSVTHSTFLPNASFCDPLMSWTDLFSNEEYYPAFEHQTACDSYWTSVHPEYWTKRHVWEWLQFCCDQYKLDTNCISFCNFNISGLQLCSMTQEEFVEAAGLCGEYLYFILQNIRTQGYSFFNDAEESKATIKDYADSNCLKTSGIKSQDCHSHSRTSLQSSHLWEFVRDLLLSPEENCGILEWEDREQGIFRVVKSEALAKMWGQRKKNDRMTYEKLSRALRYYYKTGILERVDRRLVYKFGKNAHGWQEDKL
The following applies: protein: recombinant; tags: N-terminal GST; dsDNA, one strand shown. The procedure, abridged:
as §1

The target of experiment [17] is T12, ETV3 (Homo sapiens, UniProt P41162-2 1-143).
T12 sequence: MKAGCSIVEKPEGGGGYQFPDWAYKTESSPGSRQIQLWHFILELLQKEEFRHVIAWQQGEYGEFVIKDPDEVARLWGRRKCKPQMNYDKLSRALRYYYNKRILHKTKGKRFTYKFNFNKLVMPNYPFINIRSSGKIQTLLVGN
To be noted: protein: recombinant; tags: N-terminal GST; dsDNA, one strand shown. The procedure, abridged: as §1

Experiment [18] addresses ETV6 (Homo sapiens, UniProt P41212 1-452). To be noted: protein: recombinant; tags: N-terminal GST; dsDNA, one strand shown. The method in brief:
as §1

Sequence of HSF1 (Q00613 whole entry): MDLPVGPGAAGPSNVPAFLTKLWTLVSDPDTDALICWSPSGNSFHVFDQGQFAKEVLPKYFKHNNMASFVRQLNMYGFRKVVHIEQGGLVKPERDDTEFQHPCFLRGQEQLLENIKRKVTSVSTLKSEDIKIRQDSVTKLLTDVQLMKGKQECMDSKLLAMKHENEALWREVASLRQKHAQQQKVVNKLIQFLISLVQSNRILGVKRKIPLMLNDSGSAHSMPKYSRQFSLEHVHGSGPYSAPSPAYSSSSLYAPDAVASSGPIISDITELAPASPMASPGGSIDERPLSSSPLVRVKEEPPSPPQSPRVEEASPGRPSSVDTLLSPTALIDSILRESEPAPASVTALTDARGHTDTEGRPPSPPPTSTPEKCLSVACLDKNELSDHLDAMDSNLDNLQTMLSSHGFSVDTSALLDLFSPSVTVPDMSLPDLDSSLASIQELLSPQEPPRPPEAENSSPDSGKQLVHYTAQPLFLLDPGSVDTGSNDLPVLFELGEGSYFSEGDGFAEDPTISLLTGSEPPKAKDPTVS
Sequence of ETV1 (P50549 whole entry): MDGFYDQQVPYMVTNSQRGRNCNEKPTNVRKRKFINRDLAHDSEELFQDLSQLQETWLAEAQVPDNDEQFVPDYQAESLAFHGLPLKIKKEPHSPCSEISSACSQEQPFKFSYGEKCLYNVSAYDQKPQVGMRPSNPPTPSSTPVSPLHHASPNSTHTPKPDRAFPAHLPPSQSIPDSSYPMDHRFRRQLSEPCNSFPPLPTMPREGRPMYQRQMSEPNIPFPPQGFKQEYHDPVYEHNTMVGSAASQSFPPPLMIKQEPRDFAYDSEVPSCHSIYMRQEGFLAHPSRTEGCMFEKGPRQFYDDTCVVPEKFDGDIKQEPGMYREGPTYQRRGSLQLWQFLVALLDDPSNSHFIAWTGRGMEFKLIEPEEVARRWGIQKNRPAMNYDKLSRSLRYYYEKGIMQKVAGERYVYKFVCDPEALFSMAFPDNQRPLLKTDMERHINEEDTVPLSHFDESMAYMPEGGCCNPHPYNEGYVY
Sequence of ETV6 (P41212 whole entry): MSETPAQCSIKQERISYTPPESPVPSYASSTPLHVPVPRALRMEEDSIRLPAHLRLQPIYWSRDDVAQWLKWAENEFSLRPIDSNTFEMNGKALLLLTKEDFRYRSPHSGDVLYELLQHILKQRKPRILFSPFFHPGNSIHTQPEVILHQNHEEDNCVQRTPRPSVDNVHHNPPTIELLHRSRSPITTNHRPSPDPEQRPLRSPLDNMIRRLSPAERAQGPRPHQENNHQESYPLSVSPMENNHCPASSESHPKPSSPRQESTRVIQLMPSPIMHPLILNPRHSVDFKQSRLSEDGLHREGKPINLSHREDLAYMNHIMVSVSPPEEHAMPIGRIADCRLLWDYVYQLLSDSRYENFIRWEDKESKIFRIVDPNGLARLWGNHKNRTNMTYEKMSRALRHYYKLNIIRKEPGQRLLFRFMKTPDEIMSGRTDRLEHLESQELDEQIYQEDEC
Sequence of ELF4 (Q99607 whole entry): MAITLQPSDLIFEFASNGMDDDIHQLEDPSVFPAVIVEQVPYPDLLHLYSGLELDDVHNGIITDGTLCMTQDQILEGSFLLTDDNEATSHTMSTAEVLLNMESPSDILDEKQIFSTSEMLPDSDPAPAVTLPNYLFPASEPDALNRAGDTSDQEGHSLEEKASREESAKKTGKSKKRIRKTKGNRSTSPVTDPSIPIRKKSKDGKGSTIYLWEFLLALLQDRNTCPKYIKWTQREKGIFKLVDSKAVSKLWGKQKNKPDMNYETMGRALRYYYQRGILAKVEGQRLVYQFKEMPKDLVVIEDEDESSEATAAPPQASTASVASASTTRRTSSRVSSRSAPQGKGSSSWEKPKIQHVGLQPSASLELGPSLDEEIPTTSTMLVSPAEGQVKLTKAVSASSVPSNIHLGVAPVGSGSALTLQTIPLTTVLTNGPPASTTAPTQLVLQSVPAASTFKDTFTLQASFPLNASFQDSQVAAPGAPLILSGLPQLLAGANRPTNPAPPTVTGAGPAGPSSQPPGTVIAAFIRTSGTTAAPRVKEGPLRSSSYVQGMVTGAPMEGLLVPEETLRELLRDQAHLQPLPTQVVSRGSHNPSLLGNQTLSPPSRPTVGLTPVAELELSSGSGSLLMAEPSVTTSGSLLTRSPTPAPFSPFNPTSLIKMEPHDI
Sequence of CRX (O43186 whole entry): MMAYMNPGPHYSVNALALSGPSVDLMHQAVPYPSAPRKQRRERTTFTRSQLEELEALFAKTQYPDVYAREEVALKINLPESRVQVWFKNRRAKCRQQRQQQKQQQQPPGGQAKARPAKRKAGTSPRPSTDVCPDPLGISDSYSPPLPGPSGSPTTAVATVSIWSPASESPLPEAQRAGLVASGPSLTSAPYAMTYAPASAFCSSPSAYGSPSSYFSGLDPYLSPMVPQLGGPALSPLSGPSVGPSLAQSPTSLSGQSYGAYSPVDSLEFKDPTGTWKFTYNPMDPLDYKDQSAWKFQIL
Sequence of ETV5 (P41161 whole entry): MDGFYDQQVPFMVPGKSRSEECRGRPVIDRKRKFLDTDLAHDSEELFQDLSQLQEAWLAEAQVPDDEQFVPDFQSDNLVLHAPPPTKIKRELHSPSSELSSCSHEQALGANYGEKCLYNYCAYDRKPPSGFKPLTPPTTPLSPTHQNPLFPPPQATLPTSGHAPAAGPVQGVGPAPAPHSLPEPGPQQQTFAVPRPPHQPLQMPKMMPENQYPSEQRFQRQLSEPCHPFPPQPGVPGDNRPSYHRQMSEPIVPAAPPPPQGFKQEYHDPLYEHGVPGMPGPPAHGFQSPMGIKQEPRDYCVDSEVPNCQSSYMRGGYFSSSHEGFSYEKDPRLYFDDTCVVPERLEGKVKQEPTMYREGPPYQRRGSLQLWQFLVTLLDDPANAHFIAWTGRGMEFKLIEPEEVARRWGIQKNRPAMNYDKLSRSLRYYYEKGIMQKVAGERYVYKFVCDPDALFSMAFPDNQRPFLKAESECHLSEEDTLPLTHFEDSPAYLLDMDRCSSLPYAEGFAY

AATTTC: the binding signal in experiment [1] was 1.93 fold enrichment (6-mer frequency, TF over GST control); in [2] it was 1.8 fold enrichment (6-mer frequency, TF over GST control); in experiment [3], 1.89 fold enrichment (6-mer frequency, TF over GST control); in experiment [4] it was 1.59 fold enrichment (6-mer frequency, TF over GST control); in [5], 1.61 fold enrichment (6-mer frequency, TF over GST control); in experiment [6] it was 1.6 fold enrichment (6-mer frequency, TF over GST control). Also, the binding signal in experiment [7] is 1.88 fold enrichment (6-mer frequency, TF over GST control); in experiment [8] it was 1.75 fold enrichment (6-mer frequency, TF over GST control); in [9] it was 1.49 fold enrichment (6-mer frequency, TF over GST control); in [10] it was 1.79 fold enrichment (6-mer frequency, TF over GST control); in experiment [11], 1.7 fold enrichment (6-mer frequency, TF over GST control); in [12], 1.73 fold enrichment (6-mer frequency, TF over GST control). Besides, the binding signal is 1.83 fold enrichment (6-mer frequency, TF over GST control) in experiment [13]; 1.59 fold enrichment (6-mer frequency, TF over GST control) in experiment [14]; 1.74 fold enrichment (6-mer frequency, TF over GST control) in [15]; 2.31 fold enrichment (6-mer frequency, TF over GST control) in [16]; 1.78 fold enrichment (6-mer frequency, TF over GST control) in experiment [17]; 1.94 fold enrichment (6-mer frequency, TF over GST control) in experiment [18].
